CFTR F508del cor – F508del CFTR correction, initial screen, CFBE line, single point; CFBE cells, YFP halide quenching; stimulated with forskolin plus potentiator P3; % fluorescence drop versus neutral controls; activity (quench increase), % at 7.58 µM; 0.36% of 350,000 active; AID 720511, 2013;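 active means mean added fluorescence quench of at least 8% versus neutral control, with both replicates also reaching 8%; inconclusive means only one of the mean or replicate conditions met; inactive means mean below 8% and not both replicates reaching 8%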;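 further: cells transiently co-express mutant CFTR-F508del with the halide-sensitive YFP; corrector assay measuring rescue of mutant channel to the surface after 24 h compound exposure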
PGC1a acetyl inh – inhibitors of PGC1a acetylation signal, primary screen, cell-based, U2OS, AlphaScreen, inhibitor mode | 0.17% of 350,000 active | AlphaScreen anti-acetyl-lysine; with virally co-expressed GCN5 acetyltransferase | inhibition, % at 15.6 µM;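 active means every replicate shows inhibition of at least 40%; inconclusive means mean inhibition at least 40% but some replicate below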
PAX8 inh HTS – inhibitors of PAX8-driven TPO luciferase reporter, primary screen, RMG-I cells, single concentration; SteadyGlo, 24 h; AID 652154, 2013; 1.2% of 360,000 active; inhibition, % at 12.6 µM;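 active means mean replicate inhibition at least 60% with every replicate also reaching 60%; inconclusive means only one of the two criteria is met; inactive means mean below 60% and not all replicates reaching 60%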;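 further: luciferase light reporting Pax8 driven TPO promoter activity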
EWS-Fli block – EWS/Fli-driven NR0B1 reporter inhibitors, primary screen, A673 cells, NR0B1 luciferase, luminescence, MLPCN library; viability-normalised; inhibition, % at 12.6 µM; 0.67% of 350,000 active;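 active means mean inhibition of at least 50% after viability correction, with every replicate also passing that limit; inconclusive means mean reaches 50% but only one of two replicates passes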;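 further: firefly luciferase signal divided by Alamar Blue viability fluorescence both relative to DMSO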
GSIS activator – GLuc luminescence reporter in INS-1E cells, primary screen for activators of glucose-dependent secretion of insulin; INS-1E GLuc reporter insulin secretion, 2-3 h; activation, % at 16.6 µM; 0.61% of 370,000 active; AID 743287, 2014;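 active means lowest replicate activation of at least 40%, so every replicate reaches that level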
Env fusion inh – inhibitors of HIV-1 Env-driven cell-cell fusion, primary screen, HeLa-JRFL effector, CEM21 target cells, luciferase | inhibition, % at 12.3 µM | 1.1% of 360,000 active;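 active means mean replicate inhibition score of at least 50 and every replicate individually at or above 50; inconclusive means only one of the two criteria met; inactive means mean below 50 and not all replicates reaching 50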
Of the large screens only hits and unclear results are named; the others gave an inactive call; [ ] = another dose, or the depositor's remark. Sampled rows, rich in hits. Any-hit rate of the full collection: about 2.7%.

COc1cccc(CN2[C@@H](CO)[C@H](c3ccccc3)C23CN(C(=O)C2CCCC2)C3)c1	none
CN1CCN(c2ccc(NC(=S)NC(=O)c3cccc4ccccc34)cc2)CC1	EWS-Fli block 65
COCC(=O)Nc1ccc2c(c1)C(=O)N(C)C[C@H](OC)[C@H](C)CN(C(=O)CC1CC1)[C@H](C)CO2	none (no result: PAX8 inh HTS)
CC(C)c1cc(C(=O)OCC(=O)N2CCN(C(=O)c3ccco3)CC2)c(O)c(C(C)C)c1	PAX8 inh HTS 113.3 (no result: PGC1a acetyl inh)
C[C@H](O)C#Cc1ccc2c(c1)O[C@@H](CN(C)Cc1ccc(-c3ccccc3)cc1)[C@@H](C)CN([C@H](C)CO)S2(=O)=O	PAX8 inh HTS 94.3 (no result: Env fusion inh)
COCCN1Cc2cccc(C(=O)NCc3ccccc3OC)c2C1=O	GSIS activator 54.8 (no result: CFTR F508del cor, PAX8 inh HTS, EWS-Fli block, Env fusion inh)
COC(=O)[C@]12CCCCC=C1N(Cc1ccc(Cl)cc1Cl)C(=O)[C@H](CC(=O)N1CCN(C(=O)c3ccco3)CC1)C2	PAX8 inh HTS 108.6 (no result: PGC1a acetyl inh)
Cc1ccccc1-c1ccc([C@@H]2[C@@H](CO)N3CCCCN(C(=O)NC4CCCC4)C[C@H]23)cc1	PAX8 inh HTS 82.0 (no result: Env fusion inh)
CC(C)(C)N1C(=O)[C@H]2[C@@H](c3ccc(Br)cc3)N3C(=O)N(c4ccccc4)C(=O)[C@@]3(C)[C@H]2C1=O	Env fusion inh 104.1
Cc1noc(C)c1NC(=O)Nc1ccc2c(c1)CC(=O)N([C@@H](C)CO)C[C@@H](C)[C@H](CN(C)C(=O)Nc1ccc3c(c1)OCO3)O2	none
CCCNC(=O)N[C@H]1CC[C@H](CC(=O)NC2CCC2)O[C@@H]1CO	none
CN(Cc1ccccc1)S(=O)(=O)c1ccc(NC(=S)NC(=O)C2CCCC2)cc1	CFTR F508del cor 13.9, EWS-Fli block inconclusive (no result: PAX8 inh HTS, Env fusion inh)
COc1ccc(CCN2C(=O)c3[nH]nc(-c4ccccc4O)c3C2c2cccc(O)c2)cc1OC (stereo unspecified)	Env fusion inh 75 (no result: CFTR F508del cor, EWS-Fli block)
COC(=O)C[C@@H]1CC[C@H]2[C@@H](COc3ccc(NC(=O)Nc4ccc(C#N)cc4)cc3C(=O)N2C)O1	none
COc1cc(C2N(C)CCC3(OCCO3)C2(C)C)cc(OC)c1OC (stereo unspecified)	GSIS activator 48 (no result: CFTR F508del cor, EWS-Fli block)
Clc1ccc(CN(Cc2ccccc2)C(c2cccs2)c2nnnn2C2CCCC2)cc1 (stereo unspecified)	Env fusion inh 93.7 (no result: CFTR F508del cor, PGC1a acetyl inh, PAX8 inh HTS, EWS-Fli block, GSIS activator)
C[n+]1ccc(/C=N/Nc2nc(Cl)c(C#N)c(Cl)c2Cl)cc1	PAX8 inh HTS 63
COCCn1c(SCC(=O)Nc2ccc(Cl)c(S(=O)(=O)N(C)C)c2)nc2ccccc21	Env fusion inh 60.2 (no result: CFTR F508del cor, PAX8 inh HTS, EWS-Fli block, GSIS activator)
C[C@@H]1CCCCO[C@@H](CN(C)C(=O)c2ccncc2)[C@H](C)CN([C@H](C)CO)C(=O)c2cc(NC(=O)NC3CCCCC3)ccc2O1	none
C[C@H](CO)N1C[C@H](C)[C@@H](CN(C)S(C)(=O)=O)Oc2ncc(C3=CCCC3)cc2C1=O	none
CCCNC(=O)N1CC(=O)N2[C@H](CO)[C@H](c3ccc(C#Cc4ccccc4)cc3)[C@@H]2C1	none (no result: CFTR F508del cor, PGC1a acetyl inh, PAX8 inh HTS, EWS-Fli block, Env fusion inh)
COc1ccc2c(c1)[nH]c(=O)c1sc3ccccc3c12	none (no result: CFTR F508del cor, PAX8 inh HTS, EWS-Fli block, GSIS activator, Env fusion inh)
CC(=O)Nc1ccc(-c2csc(NC(=O)CN3C(=O)NC4(CCCC4)C3=O)n2)cc1	CFTR F508del cor 8.1 (no result: PGC1a acetyl inh)
COc1ccc(CN(C)C[C@@H]2Oc3ccc(NC(=O)Nc4ccccc4)cc3CC(=O)N([C@H](C)CO)C[C@@H]2C)cc1	none (no result: PAX8 inh HTS)
O=[N+]([O-])c1ccc(NC(=S)NCCc2ccc(F)cc2)cc1	PAX8 inh HTS 80.8 (no result: CFTR F508del cor, PGC1a acetyl inh)
COc1ccc(COC[B-](F)(F)F)cc1	GSIS activator 44 (no result: Env fusion inh)
CC1CCCCC1NC(=O)CN1C(=O)CSc2cc(S(=O)(=O)N3CCCCCC3)ccc21 (stereo unspecified)	PAX8 inh HTS 85 (no result: GSIS activator, Env fusion inh)
CCOC(=O)Cn1c(=NC(=O)c2cc(-c3cccs3)nc3ccccc23)sc2cc(S(N)(=O)=O)ccc21	none (no result: CFTR F508del cor, PGC1a acetyl inh, EWS-Fli block)
O=C(Cc1cccnc1)N1[C@@H](CO)[C@@H]2c3ccccc3NC[C@@H]21	none (no result: Env fusion inh)
Cc1ccc(OCc2nnc(SCc3cc(=O)[nH]c4ccccc34)n2-c2ccccc2)cc1	none (no result: PGC1a acetyl inh)
CC(C)CC1Nc2ncnc(N3CCN(c4ccccn4)CC3)c2N(Cc2ccc(Br)cc2)C1=O (stereo unspecified)	CFTR F508del cor 8.3
CCCCc1c(-c2ccccc2OC)ncn1C(C)c1ccc(Cl)cc1 (stereo unspecified)	GSIS activator 54.6 (no result: PGC1a acetyl inh)
COc1ccc(COc2cc(-c3cccc(OC)c3)nc3ccc(NC(=O)c4ccc(C)cc4)cc23)cc1	PAX8 inh HTS 80 (no result: PGC1a acetyl inh)
O=C(CCCN1C(=O)/C(=C/c2cccc(Br)c2)SC1=S)Nc1cccnc1	PAX8 inh HTS 94
CCn1c(SCC(=O)Nc2ccc3c(c2)oc2ccccc23)nnc1-c1ccc(N)cc1	GSIS activator 73.2 (no result: CFTR F508del cor, EWS-Fli block)
CN(C)c1ccc2c(c1)[C@@H]1C[C@H](CC(=O)NCc3ccc(Oc4ccccc4)cc3)O[C@@H](CO)[C@@H]1O2	none
O=C(NCC[C@@H]1CC[C@H](NS(=O)(=O)c2ccc(Cl)cc2)[C@@H](CO)O1)Nc1ccc(F)cc1	none (no result: PGC1a acetyl inh, Env fusion inh)
Cc1noc(C)c1NC(=O)N(C)C[C@H]1Oc2ccc(NC(=O)CCC(F)(F)F)cc2CC(=O)N([C@H](C)CO)C[C@@H]1C	none
CCc1ccc(C(=O)Nc2nc3ccccc3[nH]2)cc1	PAX8 inh HTS 76, EWS-Fli block 75 (no result: PGC1a acetyl inh)
O=C(NCCSCc1ccccc1)c1ccc(C2SCC(=O)N2Cc2ccccc2)cc1 (stereo unspecified)	Env fusion inh 64 (no result: CFTR F508del cor, PAX8 inh HTS, EWS-Fli block, GSIS activator)
C[C@H](CO)N1C[C@H](C)[C@H](CN(C)S(=O)(=O)c2ccc(Cl)cc2)OCCCC[C@H](C)Oc2ccc(NC(=O)Nc3ccc(C(F)(F)F)cc3)cc2C1=O	PAX8 inh HTS 78
CN1CCN(C(=O)C[C@H]2CC[C@H]3[C@H](COc4ccc(NC(=O)C5CCCC5)cc4C(=O)N3C)O2)CC1	none (no result: Env fusion inh)
CN([C@@H](C(=O)OC(C)(C)C)c1ccccc1)S(=O)(=O)c1cccc(S(=O)(=O)N(C)[C@@H](C(=O)OC(C)(C)C)c2ccccc2)c1	none
COc1ccc(C(=O)NCC(=O)OCC(=O)NC2CCCCCC2)cc1OC	GSIS activator 65
C[C@@H]1CCCCO[C@@H](CN(C)S(=O)(=O)c2ccc(Cl)cc2)[C@@H](C)CN([C@H](C)CO)C(=O)c2cc(NC(=O)Nc3ccccc3)ccc2O1	none
N#C/C(=C\c1ccc2c(c1)OCCO2)C(=O)NC1CCCCC1	PAX8 inh HTS 100 (no result: CFTR F508del cor, PGC1a acetyl inh, GSIS activator)
CN1C(=O)c2cc(NC(=O)c3ccccc3F)ccc2OC[C@H]2O[C@@H](CC(=O)NCc3ccc4c(c3)OCO4)CC[C@H]21	none
COc1cccc(/C=C/C(=O)NNC(=O)CCN2CCN(Cc3ccccc3)CC2)c1	none
CCNC(=O)C[C@@H]1CC[C@H]2[C@H](COc3ccc(NC(=O)c4ccc(F)cc4)cc3C(=O)N2C)O1	none
COc1ccc(NC(=O)N[C@@H]2CC[C@H](CCNS(=O)(=O)c3ccccc3F)O[C@@H]2CO)cc1	none

Compound activity: PubChem, Broad Institute
